This is a sample that favours compounds with a hit; in the whole collection about 4.5% have one here.
aSyn 5UTR inh = MLPCN primary screen, SNCA 5' untranslated region; alpha-synuclein 5'UTR reporter, inhibitor activity; inhibition, % (tested at 7.5 µM); actives 0.82% (n = 300,000); in the data active means inhibition above about 60%;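 further: H4 neuroglioblastoma cells stably carrying SNCA 5'UTR luciferase fusion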
CSC inhib = cancer stem cell viability inhibitors, primary screen, luminescence; cancer stem cell-like cells viability; inhibition, % at 7.5 µM; actives 1.1% (n = 300,000); AID 2717, 2010; in the data active means inhibition above about 75%; tested in HMLE shEcad cells
Jurkat NFkB inh = inhibitors of induced NF-kB luciferase reporter, primary screen, TCR NF-kB activation inhibitor project, cell-based, luminescence, uHTS | actives 0.53% (n = 330,000) | Jurkat, PMA/ionomycin-induced NF-kB luciferase reporter | inhibition, % at 4 µM | AID 435003, 2010; in the data active means inhibition above about 50%
Mdm2 MdmX PPI = inhibitors of human Mdm2-MdmX association, primary screen, cell-based, luminescence, split luciferase, SaOS-2, uHTS; Protein Mdm4 (Homo sapiens) + E3 ubiquitin-protein ligase Mdm2 (Homo sapiens), …; SaOS-2 split-luciferase Mdm2/MdmX complementation; inhibition, % at 8 µM; actives 3% (n = 330,000); AID 485346, 2010;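 active means inhibition of at least 50% at 8 µM in the primary screen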
Target sequence (O15151 whole entry, looked up): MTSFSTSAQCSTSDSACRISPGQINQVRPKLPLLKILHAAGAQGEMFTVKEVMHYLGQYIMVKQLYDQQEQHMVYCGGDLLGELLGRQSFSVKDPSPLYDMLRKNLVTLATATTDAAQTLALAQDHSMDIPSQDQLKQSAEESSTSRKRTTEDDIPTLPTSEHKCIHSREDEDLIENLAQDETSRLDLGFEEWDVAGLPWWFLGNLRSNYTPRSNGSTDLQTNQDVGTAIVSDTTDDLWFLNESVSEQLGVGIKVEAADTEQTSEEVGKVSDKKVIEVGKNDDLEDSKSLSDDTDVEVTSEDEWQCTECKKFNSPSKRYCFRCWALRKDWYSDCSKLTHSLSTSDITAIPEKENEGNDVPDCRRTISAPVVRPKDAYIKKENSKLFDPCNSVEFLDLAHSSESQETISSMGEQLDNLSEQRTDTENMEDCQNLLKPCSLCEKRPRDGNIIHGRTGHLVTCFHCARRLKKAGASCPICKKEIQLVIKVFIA
Target sequence (Q00987 whole entry, looked up): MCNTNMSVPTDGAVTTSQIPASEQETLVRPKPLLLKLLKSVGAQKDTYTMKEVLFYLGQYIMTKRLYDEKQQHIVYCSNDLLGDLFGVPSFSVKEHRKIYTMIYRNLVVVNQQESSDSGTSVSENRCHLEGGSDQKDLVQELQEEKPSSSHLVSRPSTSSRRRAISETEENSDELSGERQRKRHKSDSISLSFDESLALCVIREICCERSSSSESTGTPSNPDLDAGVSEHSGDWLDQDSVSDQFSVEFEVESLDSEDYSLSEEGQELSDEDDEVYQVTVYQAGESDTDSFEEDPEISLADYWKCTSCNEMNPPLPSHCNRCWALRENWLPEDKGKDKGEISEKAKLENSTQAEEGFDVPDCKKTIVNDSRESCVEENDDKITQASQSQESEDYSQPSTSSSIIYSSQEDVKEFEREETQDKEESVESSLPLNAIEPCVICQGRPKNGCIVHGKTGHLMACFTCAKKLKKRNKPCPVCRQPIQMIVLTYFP
Gli-Sufu antag = Gli-Sufu pathway antagonists, primary screen, luciferase luminescence, Sufu-KO-LIGHT cells, uHTS. Sufu-KO-LIGHT fibroblasts, Gli luciferase reporter luminescence. inhibition, % at 5 µM. actives 0.74% (n = 340,000);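 active means inhibition above about 55%, limit read from the data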
697 NFkB inh = inhibitors of PMA/ionomycin-induced NF-kB reporter, 697 cells, primary screen, B-cell NF-kB inhibitor project, cell-based, luminescence, uHTS; actives 0.33% (n = 330,000); inhibition, % at 4 µM; 697 B-cell NF-kB luciferase reporter, 16 h; AID 435022, 2010; in the data active means inhibition above about 35%
Mdm2 MdmX conf = Mdm2-MdmX complex disruptors, retested hits, confirmation, luminescence, single concentration | inhibition, % at 8 µM | shares compounds with Mdm2 MdmX PPI | Mdm2-MdmX binding, luminescent assay | AID 489028, 2010 | actives 55% (n = 10,000); in the data active means inhibition above about 40%
FLuc counter = full-length luciferase signal inhibition, confirmation, counter-screen for Mdm2/MdmX interaction inhibitor project, cell-based, single concentration, SaOS-2; shares compounds with Mdm2 MdmX PPI; actives 77% (n = 6,200); SaOS-2 full-length luciferase counterscreen, luminescence; inhibition, % at 8 µM;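 active means mean inhibition at 8 µM reaching about 37%, which flags the compound as non-specific, limit read from the data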;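 further: p53-null SaOS-2 cells with luciferase driven by a doxycycline-inducible promoter; compound on cells about two nights before reading with doxycycline added after day one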
Large screens that a line does not name were inactive (follow-up assays come after a bar, where shown).

Cc1ccc(C)c(N2CCN(S(=O)(=O)c3c(C)noc3/C=C/N(C)C)CC2)c1	Mdm2 MdmX PPI 56.0 | Mdm2 MdmX conf inactive
COc1ccc(C(=O)NC2CCCc3c2cnn3-c2cc(F)cc(F)c2)c(OC)n1 (centres undefined)	none
Cc1ccccc1-c1nnc(SCc2ccccc2)o1	none
Cc1cnc(NC(=O)C2CCC(C(C)(C)C)CC2)s1 (centres undefined)	none
c1ccc2c(-c3ccc(OCCN4CCCCC4)cc3)c(-c3ccsc3)sc2c1	CSC inhib 103, Mdm2 MdmX PPI 68 (no result: aSyn 5UTR inh) | Mdm2 MdmX conf inactive
CC1=CC(=O)C=C(C)C1=NOc1ccccc1[N+](=O)[O-]	Mdm2 MdmX PPI 72.3 | Mdm2 MdmX conf inactive
CCCCCn1c(N2CCN(c3cccc(Cl)c3)CC2)nc2c1c(=O)[nH]c(=O)n2C	none
Cc1ccc(NC(=O)CCNC(=O)c2ccc(Cl)cc2)cc1F	none
O=C(Oc1cccc2cccnc12)c1ccc2c(c1)OCCO2	none
O=C(NNC(=O)C1CCN(S(=O)(=O)c2c(Cl)cccc2Cl)CC1)c1ccccc1O	Mdm2 MdmX PPI 56 | Mdm2 MdmX conf 54 | FLuc counter 54
CCC(O)CNC(=O)NC(=C(Cl)Cl)c1ccc(C)c(F)c1 (centres undefined)	Mdm2 MdmX PPI 77 | Mdm2 MdmX conf inactive | FLuc counter 38
CC(C)(C)NC(=O)COC(=O)c1ccc(NC(=O)CC#N)cc1	none
CCOc1ccc(S(=O)(=O)N2CCC(C(=O)NCc3ccco3)CC2)cc1C	none
CCCC(=O)Nc1ccc(-c2csc(N/N=C\c3ccncc3)n2)cc1	Mdm2 MdmX PPI 65 | Mdm2 MdmX conf inactive
CCCNC(=O)Nc1nc2ccccc2s1	none
CN(C(=O)Cn1nnc(-c2ccccc2)n1)C1CCS(=O)(=O)C1 (centres undefined)	none
O=C(CCCN1C(=O)/C(=C\c2ccccc2)SC1=S)N1CCOCC1	Mdm2 MdmX PPI 51.0 (no result: aSyn 5UTR inh) | Mdm2 MdmX conf inactive
COc1cc(OC)c2cc(C(=O)N/N=C/c3cccc(OC)c3O)[nH]c2c1	CSC inhib 125, Mdm2 MdmX PPI 69 | Mdm2 MdmX conf 62 | FLuc counter inactive
CSCC[C@H](N)C(=O)NCC1CCC(C(=O)Nc2ccc3c(c2)OCO3)CC1 (some centres undefined)	none
COC(=O)C1=C(C)N(CCCC(=O)O)C(=O)NC1c1ccccc1Cl (centres undefined)	none
CCn1c2ccccc2c2cc(N)ccc21	none
O=C(NCC1CCCO1)C1CC(=O)N(c2cccc(Cl)c2)C1 (centres undefined)	none
CCCCCCN(C(=O)CCl)c1ccccc1	Mdm2 MdmX PPI 97.9 | Mdm2 MdmX conf 91.5 | FLuc counter inactive
CC(C)CCNC(=O)NC(=O)COC(=O)C1CCN(S(=O)(=O)c2ccccc2F)CC1	none
CCOc1cccc(-c2nn(-c3ccccc3)cc2/C=C(/C#N)C(=O)NCCCn2ccnc2)c1	Mdm2 MdmX PPI 77 | Mdm2 MdmX conf inactive | FLuc counter 51
Cc1sc2ncnc(N3CCC(C(=O)N(C)CC(=O)Nc4ccc(Cl)c(C(F)(F)F)c4)CC3)c2c1C	CSC inhib 96.0, Mdm2 MdmX PPI 80.8 | Mdm2 MdmX conf 54.7 | FLuc counter inactive
Cc1nnc2c3ccccc3c(Cl)nn12	none
Cc1nnc(C)n1/N=C/C=C/c1ccccc1	none
COc1ccccc1N1CCN(C(=O)CC(NC(=O)c2ccccc2Cl)c2ccccc2)CC1 (centres undefined)	none (no result: aSyn 5UTR inh, CSC inhib)
CC(C)n1c(CN2CCN(C(=O)c3ccco3)CC2)nc2c1c(=O)n(C)c(=O)n2C	none
COc1cccc(N2C(=NC(=O)c3ccccc3)SC3CS(=O)(=O)CC32)c1 (centres undefined)	none
O=C(Cc1ccc2ccccc2c1)NC(Cc1ccccc1)C(=O)O (centres undefined)	none (no result: aSyn 5UTR inh, CSC inhib, Jurkat NFkB inh)
O=C(O)CCC(=O)Nc1nnc(C(F)(F)F)s1	none (no result: aSyn 5UTR inh)
Cc1cc(NC(=O)c2c(F)cccc2Cl)n(-c2nc3ccccc3[nH]2)n1	Mdm2 MdmX PPI 68 | Mdm2 MdmX conf inactive
O=c1nc2onnc2c(C=NO)[nH]1	none (no result: aSyn 5UTR inh, CSC inhib, Jurkat NFkB inh, Mdm2 MdmX PPI, 697 NFkB inh)
Cc1cccn2c(=O)c(C=NCc3ccco3)c(Nc3ccc(SC(F)F)cc3)nc12	Mdm2 MdmX PPI 55.7 | Mdm2 MdmX conf inactive
COC(=O)Nc1ccc(S(=O)(=O)N2CCC(C(=O)N3CCCC(C)C3)CC2)cc1 (centres undefined)	none
C[C@H]1CN([C@@H](C)CO)C(=O)Cc2cc(NS(C)(=O)=O)ccc2O[C@@H]1CN(C)Cc1ccc(Cl)c(Cl)c1	none (no result: aSyn 5UTR inh, CSC inhib)
Cc1ccc(C(=O)N/C(=C\c2ccc(-c3cccc([N+](=O)[O-])c3)o2)C(=O)NCCCN2CCOCC2)cc1	Mdm2 MdmX PPI 51 | Mdm2 MdmX conf inactive
COc1ccc(C(=O)Nc2ccc(Oc3nc(C)nc4sc(-c5ccccc5)cc34)cc2)cc1OC	Mdm2 MdmX PPI 56 | Mdm2 MdmX conf inactive
CCOC(=O)c1[nH]c2ccc(F)cc2c1NC(=O)CN1CCN(C/C=C/c2ccccc2)CC1	Mdm2 MdmX PPI 57 | Mdm2 MdmX conf inactive
COc1ccc(/C=N/NC(=O)c2cc3cc(OC)c(OC)cc3[nH]2)cc1	none
O=C(NCC(=O)N1CCN(C(=O)c2ccccc2)CC1)c1ccc(Cl)cc1Cl	none (no result: aSyn 5UTR inh, CSC inhib)
N#Cc1cc(Oc2cccc3cccnc23)c(-n2nnc3ccccc32)cc1C#N	Mdm2 MdmX PPI 61.8 (no result: Gli-Sufu antag) | Mdm2 MdmX conf inactive
Cc1ccc(S(=O)(=O)CC(CN2CCOCC2)N2CCOCC2)cc1 (centres undefined)	none
CN(C)CCNC(=O)/C(=C/c1ccc(-c2cccc(Cl)c2)o1)NC(=O)c1ccccc1	Mdm2 MdmX PPI 91 | Mdm2 MdmX conf 61 | FLuc counter 45
Cc1cc(NCCCn2ccnc2)n2ncc(-c3ccccc3)c2n1	Mdm2 MdmX PPI 74.1 (no result: aSyn 5UTR inh) | Mdm2 MdmX conf 69.8 | FLuc counter 134.3
Cc1ccc(NC(=O)COC(=O)C2(CC(=O)NC(C)C)CCCC2)cc1C	none (no result: aSyn 5UTR inh)
COc1ccc2cc1Oc1ccc(cc1)C[C@H]1c3c(cc4c(c3Oc3cc5c(cc3OC)CCN(C)[C@@H]5C2)OCO4)CCN1C	aSyn 5UTR inh 109.2, Mdm2 MdmX PPI 100.4 | Mdm2 MdmX conf 86.8 | FLuc counter inactive
COC(=O)C1(CCSC)NC(c2ccc(O)c(OC)c2)C2C(=O)N(c3ccc(C)cc3)C(=O)C21 (centres undefined)	none
COc1ccc(C(=O)COC(=O)Cn2nnc3ccccc32)cc1Br	none

From PubChem
